Source: PubChem
Compounds with a hit are over-represented: about 3.5% of the library has one in this group of screens.
TEAD-YAP inh – TEAD-YAP interaction inhibition. inhibition, % at 9.12 µM. 1.4% of 640,000 active. HEK-TIYL cells, TEAD-Gal4/YAP UAS-luciferase luminescence. AID 1259422; in the data active = inhibition above about 32%;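 also: 0% = median of test compound wells and 100% = reference inhibitor wells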
MITF inh – human MITF inhibition, primary screen; AID 1259374; 0.91% of 650,000 active; AlphaScreen MITF homodimerization, bead proximity signal; O75030; inhibition, % at 2.6 µM; in the data active = inhibition above about 50%;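 also: 0% = vehicle wells with protein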
Target sequence (O75030 whole entry, looked up): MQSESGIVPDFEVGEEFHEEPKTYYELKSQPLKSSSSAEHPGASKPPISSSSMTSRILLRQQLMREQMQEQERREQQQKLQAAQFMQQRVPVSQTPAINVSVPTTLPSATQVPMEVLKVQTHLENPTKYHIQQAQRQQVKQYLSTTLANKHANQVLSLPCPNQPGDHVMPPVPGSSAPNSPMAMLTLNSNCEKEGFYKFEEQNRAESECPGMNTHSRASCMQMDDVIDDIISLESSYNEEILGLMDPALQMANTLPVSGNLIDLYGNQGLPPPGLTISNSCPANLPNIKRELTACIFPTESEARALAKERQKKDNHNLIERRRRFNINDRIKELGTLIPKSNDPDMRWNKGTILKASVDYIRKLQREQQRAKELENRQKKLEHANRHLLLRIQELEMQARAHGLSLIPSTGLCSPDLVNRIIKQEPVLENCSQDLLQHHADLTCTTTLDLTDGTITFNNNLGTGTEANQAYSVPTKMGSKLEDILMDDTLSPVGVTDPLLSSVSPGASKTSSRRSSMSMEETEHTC
FBW7 activator – human FBW7 E3 ligase activation, primary screen; 0.13% of 650,000 active; normalized activity (activation), % at 26.1 µM; Q969H0; AlphaScreen FBW7–phospho-cyclin E peptide binding, activator screen; in the data active = normalized activity above about 1.9%;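 also: purified mutant Fbw7 with reduced substrate affinity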
GPR151 activ – human GPR151 activation. Q8TDV0. PathHunter beta-arrestin GPR151 cells, luminescence. activation, % at 11.2 µM. 1% of 650,000 active; in the data active = activation above about 4.9%;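 also: 0% = median of compound wells and 100% = cells with positive control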
MITF inh conf – confirmation of human MITF inhibitors; shares compounds with MITF inh; AlphaScreen MITF homodimerization, biotin/His-MITF beads; inhibition, % at 2.6 µM; 16% of 4,700 active; AID 1259372;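 active = inhibition above a cutoff derived from the DMSO control wells, cut at about 28% in these data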;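 also: 0% = MITF dimer wells with DMSO only; inhibitors lower the bead chemiluminescence by keeping MITF from dimerizing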
AlphaScreen intf2 – AlphaScreen optical interference, counter-screen | 7.6% of 4,700 active | inhibition, % at 2.6 µM | LysRS AlphaScreen counterscreen, signal interference, triplicate | shares compounds with MITF inh;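 active = inhibition above a cutoff derived from the DMSO control wells, cut at about 30% in these data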
The depositor's hits bear a star; x = no result given.

SMILES | TEAD-YAP inh | MITF inh | FBW7 activator | GPR151 activ | MITF inh conf | AlphaScreen intf2
CC1CCN(CCCNC(=O)C2CC(=O)N(CCc3ccccc3)C2)CC1 (stereo not drawn) | 2 | 107* | 0 | -2 | -9 | -3
CCCCNS(=O)(=O)c1ccc(S(=O)(=O)NC(C)c2cccs2)cc1 (stereo not drawn) | 4 | 56* | 0 | 1 | 6 | 6
CCc1nnc(NS(=O)(=O)c2ccc(NC(=O)c3ccccc3)cc2)s1 | 9 | 2 | 0 | 2 | x | x
CC1CN(Cc2ccc(C(F)(F)F)cc2)CC(C)O1 (stereo not drawn) | 8 | 55* | 0 | -1 | 1 | 4
Cc1ccc(C(=O)Nc2sccc2C#N)cc1C | -15 | -8 | 0 | -10 | x | x
O=C(NCc1nc(-c2ccncc2)n[nH]1)c1cc2sccc2s1 | 0 | 17 | 0 | -1 | x | x
O=C(NCc1cccnc1)c1cc2ccccc2o1 | -14 | 52* | 0 | 1 | -5 | -2
CCC[C@@H]1NC(=O)[C@H]2CN(Cc3cnn(-c4ccccc4OC)c3)CCN2C1=O | -2 | 51* | 1 | 1 | -3 | -2
c1ccc(-c2ccccc2OCCCN2CCOCC2)cc1 | 3 | 91* | 0 | -1 | 20 | 20
CCCCN(C)S(=O)(=O)c1ccc(C(=O)Nc2sc3c(c2C(=O)OC)CCN(C(=O)OCC)C3)cc1 | -5 | -5 | 0 | 0 | x | x
COc1cc(/C=C2\C(=O)N(c3ccc(Cl)c(C(=O)O)c3)N=C2C)ccc1O | 1 | -4 | 0 | 3 | x | x
Cc1cc(N)ccc1NC(=O)CN1CCCC1 | 5 | 67* | 0 | 0 | 6 | 18
CC1CCCCN1Cc1c(C#N)c2ccccc2n1C (stereo not drawn) | -1 | -14 | 0 | 3 | x | x
C1=CC2CC1CC2CN1CCN(Cc2ccc3c(c2)OCO3)CC1 (stereo not drawn) | -17 | 58* | 0 | -1 | -5 | -3
O=C(N/N=C/c1cc(Br)cc(Br)c1O)c1ccco1 | 9 | 12 | 0 | 1 | x | x
N=C1SCC(=O)N1c1ncc(Cc2ccccc2)s1 | 4 | 59* | 0 | -2 | 10 | 43*
CC(=O)c1ccc2c(c1)C1C=CCC1C(c1ccccc1F)N2 (stereo not drawn) | -5 | 11 | 0 | 2 | x | x
COc1ccc(Cl)cc1/C=C1/C(=O)ON=C1C | 10 | 35 | 0 | 0 | x | x
CCOC(=O)CNC(=O)C1CCCN(c2nccc(C)n2)C1 (stereo not drawn) | -2 | 9 | 0 | -1 | x | x
Cc1ccn2c(-c3csc(Nc4ccc(S(N)(=O)=O)cc4)n3)c(C)nc2c1 | 3 | 15 | 1 | -1 | x | x
Cc1ccccc1-n1c(SCC(=O)Nc2nccs2)nnc1-c1ccncc1 | 21 | 0 | 0 | -1 | x | x
CC(C)OCCCNCc1cc2ccccc2nc1Cl | 6 | 56* | 0 | -1 | 12 | 7
COc1cccc(C2=CC(c3cccc(OC)c3OC)n3nnnc3N2)c1 (stereo not drawn) | 30 | -1 | 0 | 0 | x | x
COC(=O)c1ccc(CN2CCN(Cc3nc4ccccc4n3Cc3ccccc3)CC2)o1 | -12 | 67* | -1 | 0 | 11 | 27
CN(CCOc1ccccc1)CC(=O)Nc1ccc(C(F)(F)F)cc1 | 0 | 66* | 0 | -1 | -17 | 2
SMILES | TEAD-YAP inh | MITF inh | FBW7 activator | GPR151 activ | MITF inh conf | AlphaScreen intf2
CC(C)CCN1NC2(CCCCC2)NC1=S | -6 | 65* | 1 | -1 | 3 | 15
Cc1ccc2occ(/C=C/C(=O)c3ccc(O)cc3)c(=O)c2c1 | -11 | -10 | 0 | 3 | x | x
NC(=O)C1CCN(c2csc3ccccc3c2=O)CC1 | 4 | 17 | 0 | -2 | x | x
O=[N+]([O-])c1ccccc1S(=O)(=O)N1CCN(Cc2ccc(Cl)cc2)CC1 | 4 | 73* | 0 | -1 | 16 | 13
Cc1cc(C)c(OCC(O)CN2CCN(Cc3ccc4c(c3)OCO4)CC2)c(C)c1 (stereo not drawn) | -1 | 52* | 0 | -1 | -5 | -7
Cc1ccc2ccc(C(Nc3ccccn3)c3ccc(F)cc3)c(O)c2n1 (stereo not drawn) | 20 | 15 | 0 | -1 | x | x
C=CCn1c(=O)c2ccccc2n2c(SCC#N)nnc12 | 16 | 4 | 0 | -1 | x | x
C=CCN1C(=O)N(c2cccc(C)c2)C(=O)C1CC(=O)Nc1ccc(C(=O)OC)cc1 (stereo not drawn) | 5 | 13 | 0 | -1 | x | x
O=c1cc(-c2cncc(-c3ccsc3)c2)nc(-c2ccccc2)[nH]1 | 2 | -5 | 0 | 2 | x | x
CC(=O)c1ccc(NC(=O)CNCC(c2ccccc2)N(C)C)cc1 (stereo not drawn) | 12 | 66* | -1 | 1 | -7 | 0
N#Cc1ccccc1S(=O)(=O)N1CCN(CC(O)COc2ccccc2F)CC1 (stereo not drawn) | 4 | 51* | 0 | -1 | 7 | 7
O=S1(=O)CCC(NCCCN2CCOCC2)C1 (stereo not drawn) | -1 | 4 | 0 | 0 | x | x
O=C(c1ccco1)N1CCN(Cc2ccc3c(c2)OCO3)CC1 | -3 | 62* | 0 | -1 | 3 | -4
Cn1c(CN2CCN(C(=O)CN3C(=O)CCC3=O)CC2)nc2ccccc21 | 0 | 54* | 0 | 3 | 2 | 12
COc1ccccc1OCC(=O)Nc1ccccc1C(=O)O | -57 | -7 | 0 | -4 | x | x
N#C/C(C(N)=O)=c1/s/c(=C\c2cccs2)c(=O)n1Cc1ccc2c(c1)OCO2 | -11 | 10 | 0 | 0 | x | x
N#Cc1c(N)nc(SCC(N)=O)c(C#N)c1-c1ccc(Br)cc1 | -2 | -10 | 0 | 0 | x | x
COc1ccc2oc(=O)c(-c3cn4cccnc4n3)cc2c1 | -26 | 72* | 0 | 0 | 4 | 12
CCOC(=O)C1(CCc2ccccc2)CCN(C(=O)CCn2cnnn2)CC1 | -23 | 61* | 0 | 2 | -1 | 8
COc1cc(OC)c(OC)cc1CN1CCN(Cc2ccccc2C)CC1 | 1 | 74* | 0 | 1 | -13 | 3
Cc1nc2sccn2c1C(=O)N/N=C\c1ccccc1[N+](=O)[O-] | 2 | 17 | 0 | -2 | x | x
CN(C)CC(=O)Nc1cc(N(C)C)nc2ccccc12 | -1 | 62* | 0 | 4 | 7 | -5
O=C(N[C@H]1C[C@H]2C(=O)N[C@@H](CSCc3ccccc3)C(=O)N2C1)c1cccnc1Oc1ccc(Cl)cc1 | 7 | 0 | 0 | -1 | x | x
COc1ccc(S(=O)(=O)Nc2ccc3c(c2)OCCO3)cc1Br | 0 | -3 | 0 | 0 | x | x
Cc1cc(Cl)c(OCCOCCN2CCOCC2)c(Br)c1 | -10 | 72* | 0 | 0 | -11 | -7
Cc1cc(C)c(C2C(C#N)=C(N)Oc3n[nH]c(C)c32)cc1CSc1ccc(Br)cc1 (stereo not drawn) | -10 | 99* | -1 | 1 | -9 | -9
O=C(c1cccnc1)N1CCN(CC2CC=CCC2)CC1 (stereo not drawn) | 5 | 71* | 1 | 0 | -7 | -5
CC1CCN(Cc2nnnn2CC(=O)NC2Cc3ccccc3C2)CC1 | 2 | 10 | 0 | 1 | x | x
